proKLK7 act – proKLK7 zymogen activators, primary screen, biochemical, fluorescence intensity; purified proKLK7, EDANS-DABCYL substrate fluorescence; 100% is mature enzyme control, 0% vehicle; activation, % at 7 µM; Kallikrein-7 (Homo sapiens), P49862; 370,000 tested, 0.9% active; AID 652039, 2013;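 active = activation above the mean of all tested compounds plus 3 SD, computed per campaign excluding outliers beyond control limits, cut at about 13% in these data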
ADAM10 inh – human ADAM10 inhibitors, primary screen, biochemical, QFRET, HTS; 370,000 tested, 0.62% active; inhibition, % at 7 µM; Disintegrin and metalloproteinase domain-containing protein 10 (Homo sapiens), O14672; AID 720582, 2013; recombinant ADAM10, EDANS/DABCYL FRET peptide cleavage, 3 h;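 active = inhibition above a per-campaign cutoff equal to the mean of compounds falling between control-based bounds plus 3 SD, cut at about 20% in these data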
PLCg1 inh – PLC-gamma1 enzyme inhibitors, primary screen, biochemical, fluorescence, purified enzyme. 1-phosphatidylinositol 4,5-bisphosphate phosphodiesterase gamma-1 (Homo sapiens), P19174. fluorogenic substrate. inhibition, % at 12.2 µM. 370,000 tested, 0.84% active. AID 720700, 2013
PLCb3 inh – human PLC-beta3 inhibitors, primary screen, biochemical, fluorescence. 1-phosphatidylinositol 4,5-bisphosphate phosphodiesterase beta-3 (Homo sapiens), Q01970. Purified PLC-beta3, fluorogenic substrate. inhibition, % at 12.2 µM. 370,000 tested, 0.18% active. AID 720704, 2013; in the data active = inhibition above about 11%
ADAM17 inh – ADAM17 inhibitors, primary screen, biochemical, QFRET. AID 720648, 2013. 370,000 tested, 0.83% active. recombinant ADAM17, EDANS/DABCYL FRET peptide cleavage. inhibition, % at 6.95 µM;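 active = inhibition above the mean of compounds lying between control limits plus 3 SD, set per campaign, cut at about 8.5% in these data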
PLCg1 ctr – PLC-gamma1 enzyme inhibitors, counter-screen for PLC-beta3 inhibitor project, biochemical, fluorescence; shares compounds with PLCg1 inh; purified PLC-gamma1, fluorogenic substrate; inhibition, % at 12.3 µM; 3,300 tested, 3.1% active
PLCb3 confirm – PLC-beta3 inhibitor confirmation, biochemical, fluorescence, purified enzyme | shares compounds with PLCg1 inh | fluorogenic substrate fluorescence | inhibition, % at 12.3 µM | 3,300 tested, 1% active; in the data active = inhibition above about 11%
Numbers stand for hits; – = inactive; · = no result shown. In the library only some 2.9% were active in any assay of this set; here they are far more common. Cut-off read from the data, not from the text of the source, unless noted: active = inhibition above about 9.5%; inactive = the rest.

SMILES | proKLK7 act | ADAM10 inh | PLCg1 inh | PLCb3 inh | ADAM17 inh | PLCg1 ctr | PLCb3 confirm
CC1(C(=O)N2CC3(CC(c4cccc(NC(=O)COc5ccc(Cl)cc5)c4)=NO3)C[C@@H]2C(N)=O)CC1 (stereo not given in full) | – | – | – | – | – | · | ·
C/C=C/C=C\C(=O)Nc1cccc(C2=NOC3(C2)C[C@@H](C(N)=O)N(C(=O)c2cc([N+](=O)[O-])cc([N+](=O)[O-])c2)C3)c1 (stereo not given in full) | – | – | – | – | – | · | ·
O=C(Cc1ccccc1Cl)NCCN1C(=O)C2C3C=CC(C3)C2C1=O (stereo not given) | – | – | 9.9 | – | – | – | –
COCCn1c(Cc2ccccc2)nnc1SCc1ccc([N+](=O)[O-])cc1 | – | – | – | – | – | · | ·
CC(=O)OC[C@H]1O[C@@H](n2ccc(=O)[nH]c2=S)C(OC(C)=O)C1OC(C)=O (stereo not given in full) | – | – | 9.8 | – | – | – | –
COc1ccccc1N1CCN(C(c2cccs2)c2nnnn2C2CCCC2)CC1 (stereo not given) | – | – | 9.9 | – | – | – | –
CCCCNC(=O)NC(C(=O)OC)C12CC3CC(CC(C3)C1)C2 (stereo not given) | – | – | 12.8 | – | – | – | –
O=C(c1ccc(Oc2ccc(C(F)(F)F)cc2[N+](=O)[O-])cc1)N1CCOCC1 | – | – | – | – | – | · | ·
COc1ccc(S(=O)(=O)NCCCN2CCOCC2)cc1F | – | – | 9.5 | – | – | – | –
Cc1ccccc1C(=O)Oc1cccc(Nc2ncnc3ccccc23)c1 | – | – | – | – | – | · | ·
C[C@H](O)[C@@H]1CN2CCc3c([nH]c4ccccc34)[C@@H]2C[C@@H]1N(C)C(=O)OCc1ccccc1 | – | – | – | – | – | · | ·
COc1ccc(CNC(=O)OC2CC3CC2[C@H]2CCCCN2C3=O)cc1 (stereo not given in full) | – | – | – | – | – | · | ·
COCCn1c(C)cc(C(=O)COC(=O)c2ccc(Br)o2)c1C | – | – | 10.2 | – | – | – | –
Brc1ccc(Nc2nc(-c3cccnc3)cs2)cc1 | – | – | – | – | – | · | ·
O=C(Nc1ccc(S(=O)(=O)Nc2ncccn2)cc1)c1ccc(Br)s1 | – | – | 11 | – | – | – | –
O=C(NCc1ccccc1)OCCN1C(=O)CCC12CCC(c1ccc(Cl)cc1)CC2 (stereo not given) | – | – | – | – | – | · | ·
O=C(NCc1ccc(Cl)c(Cl)c1)c1cc(C2CCCCN2C(=O)c2ccccc2)on1 (stereo not given) | – | – | – | – | – | · | ·
CCOc1ccc(C(=O)NC(C(=O)NCC2CCCO2)C(C)C)cc1 (stereo not given) | – | – | – | – | – | · | ·
O=C(CSc1nnc(-c2ccc(Cl)cc2)n1Cc1ccco1)Nc1cccc2ccccc12 | – | – | – | – | – | · | ·
CCOc1ccccc1C(=O)Nc1ccc(C(=O)NCC2COc3ccccc3O2)cc1 (stereo not given) | – | – | – | – | – | · | ·
CSc1ncc(CN2CCc3c([nH]c4ccccc34)C2C(C)(C)C)cn1 (stereo not given) | – | – | – | – | – | · | ·
S=c1[nH]nc(-c2n[nH]c3c2CCC3)n1N=Cc1c2ccccc2cc2ccccc12 | – | – | – | – | – | · | ·
CCn1c2ccccc2c2cc(NC(=O)CSc3nnc(-c4ccccc4)o3)ccc21 | – | – | – | – | – | · | ·
COc1c(Cl)cc(Cl)cc1CNCc1ccccc1 | – | – | 11 | – | – | – | –
O=C1[C@H]2C[C@@]3(n4ccc5ccccc54)c4ccccc4N(S(=O)(=O)c4ccccc4)[C@H]3N2C(=O)CN1Cc1ccccc1 | – | – | – | – | – | · | ·
SMILES | proKLK7 act | ADAM10 inh | PLCg1 inh | PLCb3 inh | ADAM17 inh | PLCg1 ctr | PLCb3 confirm
CC1(C)CC(=O)C(C2=NC3(CCCCCC3)Cc3ccccc32)=C(O)C1 | – | – | 10 | – | – | – | –
Cc1cccc(Nc2nnc(SCC(=O)Nc3ccc(C(=O)O)cc3)s2)c1 | – | – | 9.8 | – | – | – | –
CCn1c(N2CCC(C)CC2)nc2c1c(=O)n(C)c(=O)n2C | – | – | 12 | – | – | – | –
Cc1ccc(/C=C/C(=O)O)cc1S(=O)(=O)Nc1ccccc1C(=O)O | – | – | 11.2 | – | – | – | –
C=CCNC(=S)NNC(=O)CCC(O)CCCCC (stereo not given) | – | – | – | 12 | – | – | –
CCNc1c(NS(=O)(=O)c2ccc(OC)c(Cl)c2)c(=O)oc2ccccc12 | – | – | – | – | – | · | ·
CC(O)CNCCCOc1ccc(Cl)cc1C(C)(C)C (stereo not given) | – | – | 12.4 | – | – | – | –
O=S(=O)(O)c1ccc(N=NNc2ccc(Br)cc2)cc1 | – | – | 9.8 | – | – | – | –
COc1ccc(-c2cc(C3CCNCC3)[nH]n2)cc1 | – | – | 16 | – | – | – | –
CCOC(=O)C1CCN(Cc2ccc(OC)c(OCc3ccccc3)c2)CC1 | – | – | – | – | – | · | ·
Cc1ccc(N(C(=O)CCC(=O)Nc2cc(C)on2)C(C(=O)NC2CCCC2)c2ccncc2)cc1 (stereo not given) | – | – | 10 | – | – | – | –
Cc1cc(C(=O)N2CCCC(C(=O)c3cccc4ccccc34)C2)nc(C)n1 (stereo not given) | – | – | 10 | – | – | – | –
CCOc1ccc(CN2CCN(c3ncnc4scc(-c5ccccc5)c34)CC2)cc1 | – | – | 10.0 | – | – | – | –
CS(=O)(=O)N1CCC(C(=O)NCc2ccc(Cl)cc2)CC1 | – | – | 12 | – | – | – | –
CC1C(=O)N(Cc2cn(Cc3ccco3)nn2)CCS(=O)(=O)N1Cc1ccc(-c2ccccc2Cl)cc1 (stereo not given) | – | – | – | – | – | · | ·
O=C(CCn1c(=S)oc2ccccc21)Nc1cccc(O)c1 | – | – | – | 12 | – | – | –
COc1ccc(NC(=O)C2(C)Cc3c(-c4ccccc4)ccnc3O2)cn1 (stereo not given) | – | – | – | – | – | · | ·
COc1cccc(C2(O)CCN(C(=O)C3CCC3)CC2)c1 | – | – | 11.8 | – | – | – | –
COc1cccc(CNc2nc(NCC3CC3)nc3ccsc23)c1OC | – | – | 10.0 | – | – | – | –
COc1cccc(CC(=O)N2CCN(S(=O)(=O)c3ccc(Br)cc3)CC2)c1 | – | – | 12 | – | – | – | –

Screens as filed in PubChem.
